# Data reported in PubChem BioAssay.
# Active and inactive are the calls of the source. Unless noted, no rule for the calls is given here.
# How the values were obtained:
# [1] = anti-His antibody binders, primary screen, artefact control for SMM control protein annotation, biochemical, small-molecule microarray, 635 nm fluorescence (AID 1128); settings: anti-His Alexa647 antibody binding, higher = more signal;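 also: score merges feature fluorescence with signal-to-noise for each printed compound spot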
# [2] = tested on: Human papillomavirus type 1a E7 protein (residues 1-88); experiment: HPV1a E7 small-molecule binders, primary screen, biochemical, small-molecule microarray, residues 1-88, 635 nm (AID 1129); settings: small-molecule microarray binding, fluorescence 635 nm; higher = more signal
# [3] = molecular target: Focal adhesion kinase 1 (Homo sapiens) (UniProt Q05397); experiment: small-molecule microarray binders of FAK, primary screen, biochemical, 635/667 nm fluorescence, BSA, DTT (AID 1130); settings: PTK2 binding, 635 nm fluorescence, higher = more signal;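 also: composite of spot emission at 667 nm and signal to noise over triplicate slides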
# Chain of Focal adhesion kinase 1 (Homo sapiens) (Q05397 whole entry, looked up): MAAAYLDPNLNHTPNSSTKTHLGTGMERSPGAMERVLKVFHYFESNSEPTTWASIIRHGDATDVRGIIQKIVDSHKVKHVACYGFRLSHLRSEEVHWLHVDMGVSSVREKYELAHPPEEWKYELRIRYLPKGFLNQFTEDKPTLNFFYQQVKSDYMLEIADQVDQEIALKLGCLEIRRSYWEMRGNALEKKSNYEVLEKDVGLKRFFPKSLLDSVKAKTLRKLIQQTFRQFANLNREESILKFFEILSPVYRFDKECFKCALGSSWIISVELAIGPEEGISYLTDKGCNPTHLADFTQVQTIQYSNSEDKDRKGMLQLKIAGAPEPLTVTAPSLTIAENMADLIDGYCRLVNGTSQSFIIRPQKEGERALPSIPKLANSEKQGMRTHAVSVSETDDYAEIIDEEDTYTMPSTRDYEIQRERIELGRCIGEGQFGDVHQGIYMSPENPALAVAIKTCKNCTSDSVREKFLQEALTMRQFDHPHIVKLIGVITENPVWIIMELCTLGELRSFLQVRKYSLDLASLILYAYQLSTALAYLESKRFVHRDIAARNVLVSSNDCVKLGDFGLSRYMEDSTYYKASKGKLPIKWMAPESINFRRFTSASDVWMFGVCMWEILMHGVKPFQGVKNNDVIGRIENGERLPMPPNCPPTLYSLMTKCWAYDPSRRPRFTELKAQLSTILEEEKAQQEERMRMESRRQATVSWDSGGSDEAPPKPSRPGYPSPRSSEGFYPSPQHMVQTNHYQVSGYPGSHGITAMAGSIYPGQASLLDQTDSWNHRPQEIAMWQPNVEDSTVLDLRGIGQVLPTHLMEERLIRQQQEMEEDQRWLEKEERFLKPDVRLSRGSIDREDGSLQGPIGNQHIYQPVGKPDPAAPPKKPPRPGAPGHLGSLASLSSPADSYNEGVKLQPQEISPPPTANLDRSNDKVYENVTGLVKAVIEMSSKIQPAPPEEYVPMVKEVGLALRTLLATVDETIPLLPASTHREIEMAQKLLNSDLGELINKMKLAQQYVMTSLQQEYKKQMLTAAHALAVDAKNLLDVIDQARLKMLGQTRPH
# [4] = tested on: Fibrinogen (Alexa647-labelled); experiment: fibrinogen binders on compound microarrays, profiling panel, artefact control for SMM control-protein annotation, biochemical, small-molecule microarray, 635/667 nm fluorescence (AID 1131); settings: fibrinogen-A647 binding fluorescence, higher = more signal;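 also: z-score merges 667 nm fluorescence with per-spot signal-to-noise over triplicate slides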
# [5] = molecular target: Follistatin (Homo sapiens) (UniProt P19883); experiment: follistatin binders on small-molecule microarrays, primary screen, biochemical, small-molecule microarray, 635/667 nm fluorescence (AID 1132); settings: FST binding, 635 nm fluorescence, higher = more signal
# Chain of Follistatin (Homo sapiens) (P19883 whole entry, looked up): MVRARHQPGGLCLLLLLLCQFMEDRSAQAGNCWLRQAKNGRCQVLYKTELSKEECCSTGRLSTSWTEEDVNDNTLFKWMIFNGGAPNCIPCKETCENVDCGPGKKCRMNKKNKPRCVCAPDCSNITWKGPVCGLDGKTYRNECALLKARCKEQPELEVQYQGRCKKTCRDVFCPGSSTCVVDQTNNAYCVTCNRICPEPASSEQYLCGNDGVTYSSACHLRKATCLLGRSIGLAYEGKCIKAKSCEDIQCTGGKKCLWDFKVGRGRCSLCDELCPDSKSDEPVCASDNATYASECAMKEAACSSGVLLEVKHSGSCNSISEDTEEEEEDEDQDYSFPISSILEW
# [6] = molecular target: Fibroblast growth factor 2 (Homo sapiens) (UniProt P09038); experiment: FGF2 binders on small-molecule microarrays, primary screen, biochemical, small-molecule microarray, 635/667 nm fluorescence (AID 1133); settings: small-molecule microarray binding, FGF2, fluorescence 635/667; higher = more signal
# Chain of Fibroblast growth factor 2 (Homo sapiens) (P09038 whole entry, looked up): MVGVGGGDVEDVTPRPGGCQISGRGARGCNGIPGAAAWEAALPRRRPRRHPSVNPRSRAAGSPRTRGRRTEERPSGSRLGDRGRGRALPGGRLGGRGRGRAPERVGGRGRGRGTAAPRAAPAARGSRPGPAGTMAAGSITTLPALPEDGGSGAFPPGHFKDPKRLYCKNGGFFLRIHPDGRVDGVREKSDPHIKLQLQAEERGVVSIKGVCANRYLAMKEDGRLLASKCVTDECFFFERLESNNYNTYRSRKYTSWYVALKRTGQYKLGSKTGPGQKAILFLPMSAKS
# [7] = mitochondrial membrane potential change in A549 cells, profiling panel, cell-based, JC-1 fluorescence, basal, 24 h, 100 nL (AID 1138); settings: higher = more signal;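 also: A549 lung adenocarcinoma cells under basal conditions with no added stimulus; test concentration not given here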
# Lefty1 = Lefty1 binders on small-molecule microarrays, primary screen, biochemical, small-molecule microarray, 635/667 nm fluorescence (AID 1139); settings: small-molecule microarray binding, fluorescence 635/667; higher = more signal
# [8] = tested on: wheat germ agglutinin (Triticum aestivum), Alexa647-labelled; experiment: wheat germ agglutinin binders on compound microarrays, profiling panel, artefact control for SMM control-protein annotation, biochemical, small-molecule microarray, 635/667 nm fluorescence (AID 1140); settings: WGA-A647 binding, 635 nm fluorescence, higher = more signal;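 also: score merges 667 nm feature emission with signal to noise over triplicate slides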
# [9] = molecular target: Luciferin 4-monooxygenase (Photinus pyralis) (UniProt P08659); experiment: firefly luciferase enzyme inhibitors, primary screen, biochemical, luminescence, purified enzyme, 2006 set (AID 1141); settings: SteadyGlo luminescence, 30 min, higher = more signal, called active from +8 up or from −8 down;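 also: cell-free assay with purified firefly luciferase at 100 ng per well in PBS; test concentration not given here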
# Chain of Luciferin 4-monooxygenase (Photinus pyralis) (P08659 whole entry, looked up): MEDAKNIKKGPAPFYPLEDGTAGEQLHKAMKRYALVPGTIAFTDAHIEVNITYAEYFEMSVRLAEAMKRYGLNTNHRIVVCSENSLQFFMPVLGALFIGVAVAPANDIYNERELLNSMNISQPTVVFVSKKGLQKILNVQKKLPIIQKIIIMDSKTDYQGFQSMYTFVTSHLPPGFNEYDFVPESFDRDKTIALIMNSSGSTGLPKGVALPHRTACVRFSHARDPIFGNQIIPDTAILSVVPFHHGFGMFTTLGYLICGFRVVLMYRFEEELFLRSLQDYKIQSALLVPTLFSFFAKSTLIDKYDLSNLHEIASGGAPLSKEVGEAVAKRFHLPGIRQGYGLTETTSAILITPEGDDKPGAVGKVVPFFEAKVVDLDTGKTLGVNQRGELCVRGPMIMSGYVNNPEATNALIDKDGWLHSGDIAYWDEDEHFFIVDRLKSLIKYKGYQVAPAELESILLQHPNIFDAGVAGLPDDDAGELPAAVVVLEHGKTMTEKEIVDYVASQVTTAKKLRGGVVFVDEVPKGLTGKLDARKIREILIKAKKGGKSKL
# [10] = tested on: Wnt5a (protein binding on small-molecule microarray); experiment: Wnt5a binders on small-molecule microarray, primary screen, biophysical, 635/667 nm fluorescence (AID 1142); settings: 635 nm fluorescence, higher = more signal;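 also: fluorescence read at 667 nm with signal to noise per printed feature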
# [11] = cell viability in Huh7 cells, primary screen, cytotoxicity control for HCV replication inhibitor project, CellTiter-Glo luminescence, basal, 48 h (AID 1143); settings: Huh7 HCV replicon, higher = more signal, called active from +8 up or from −8 down;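 also: Huh7 hepatoma cells carrying a hepatitis C replication reporter with no stimulus; test concentration not given here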
# [12] = P. aeruginosa biofilm formation inhibitors, primary screen, PAO1 strain, BacTiter-Glo luminescence, LB-PBS (AID 1144); settings: 12 h, higher = more signal
# [13] = CREB reporter modulators without forskolin, primary screen, cell-based, PC12, CRE-LacZ reporter, unstimulated (AID 1145); settings: no forskolin, luminescence, 4.5 h, higher = more signal, called active from +8 up or from −8 down
# [14] = CREB reporter modulators under forskolin, primary screen, cell-based, PC12, CRE-LacZ reporter, forskolin-stimulated (AID 1146); settings: luminescence, 4.5 h, higher = more signal, called active from +8 up or from −8 down;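 also: PC12 cells with 6xCRE LacZ reporter stimulated by forskolin 10 µM; beta-galactosidase reporter signal reflecting CREB driven transcription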
# [15] = molecular target: Streptavidin (Streptomyces avidinii) (UniProt P22629); experiment: streptavidin binders on small-molecule microarray, primary screen, artefact control for SMM compound annotation, biophysical, 635/667 nm fluorescence (AID 1147); settings: streptavidin binding, higher = more signal;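 also: signal reflects streptavidin binding to arrayed compounds as a control protein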
# Chain of Streptavidin (Streptomyces avidinii) (P22629 whole entry, looked up): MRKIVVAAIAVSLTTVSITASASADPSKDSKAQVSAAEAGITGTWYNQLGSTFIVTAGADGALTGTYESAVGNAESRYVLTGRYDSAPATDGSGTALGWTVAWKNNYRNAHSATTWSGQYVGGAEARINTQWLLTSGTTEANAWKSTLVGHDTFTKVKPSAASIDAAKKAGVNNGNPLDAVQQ
# [16] = small-molecule binders of probe aInhba, primary screen, biochemical, small-molecule microarray, 635/667 nm fluorescence (AID 1148); settings: higher = more signal;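 also: score merges 667nm spot fluorescence with signal-to-noise for antibody binding to printed compounds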
# Torsin-1A (Homo sapiens) [17] = molecular target: Torsin-1A (Homo sapiens) (UniProt O14656); experiment: torsin A binders from cell lysate, primary screen, small-molecule microarray, wild-type, 635/667 nm (AID 1149); settings: COS7 hTOR1A-WT lysate, 635 nm fluorescence, higher = more signal
# Chain of Torsin-1A (Homo sapiens) (O14656 whole entry, looked up): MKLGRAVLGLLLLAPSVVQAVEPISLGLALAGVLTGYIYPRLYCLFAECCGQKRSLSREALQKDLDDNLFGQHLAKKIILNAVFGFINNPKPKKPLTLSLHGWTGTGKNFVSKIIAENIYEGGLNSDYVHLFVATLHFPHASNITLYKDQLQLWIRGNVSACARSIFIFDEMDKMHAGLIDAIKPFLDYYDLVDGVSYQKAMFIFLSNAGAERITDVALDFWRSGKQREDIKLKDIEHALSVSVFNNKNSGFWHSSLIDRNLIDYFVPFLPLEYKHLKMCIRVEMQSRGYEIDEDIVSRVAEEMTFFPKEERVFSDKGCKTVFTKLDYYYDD
# Torsin-1A (Homo sapiens) [18] = molecular target: Torsin-1A (Homo sapiens) (UniProt O14656); experiment: small-molecule binders of mutant TOR1A in lysate, primary screen, cell lysate, small-molecule microarray, COS7 lysate, 635/667 nm fluorescence (AID 1150); settings: COS7 hTOR1A mutant lysate, 635 nm fluorescence, higher = more signal;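 also: score pools 667 nm emission and signal to noise measuring lysate protein binding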
# [19] = tested on: Sonic hedgehog protein (Shh); experiment: small-molecule binders of Shh protein, primary screen, biochemical, small-molecule microarray, 635/667 nm fluorescence (AID 1151); settings: small-molecule microarray binding, 635 nm fluorescence; higher = more signal;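 also: Shh protein binding to compounds spotted on small-molecule microarray slides; score combines spot fluorescence intensity with signal-to-noise across triplicate slides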
Structure (SMILES),composite z-score [1],composite z-score [2],composite z-score [3],composite z-score [4],composite z-score [5],composite z-score [6],z-score [7],composite z-score (Lefty1),composite z-score [8],z-score [9],composite z-score [10],z-score [11],z-score [12],z-score [13],z-score [14],composite z-score [15],composite z-score [16],composite z-score (Torsin-1A (Homo sapiens) [17]),composite z-score (Torsin-1A (Homo sapiens) [18]),composite z-score [19]
CN(C)CCCNC(=O)[C@@]1(Cc2ccccc2I)c2ccccc2C(=O)N(Cc2ccccc2Cl)[C@H]1c1ccc(CO)cc1,-0.528,1.08,0.224,0.788,-0.292,-0.717,-1.18,-0.615,0.73,0.122 (inactive),0.228,-5.9 (inactive),0.599 (inactive),0.0548 (inactive),2.02 (inactive),0.592,0.397,-0.155,-0.609,-0.0692
CCCCCCCCCCC(O)C1C=CC2C(=O)NC(=O)C2N1Nc1ccccn1 (stereo not given),0.121,0.749,0.675,0.666,-0.008,-1.4,0.706,-0.458,0.331,-0.765 (inactive),-0.41,-3.4 (inactive),-1.27 (inactive),3.3 (inactive),0.383 (inactive),0.606,-0.0087,-1.17,-0.213,-0.478
CC[C@@H]1[C@@H]2C3C(=O)N(CC)C(=O)C3CC(=O)[C@@H]2[C@H](c2ccc(C)cc2)N1S(=O)(=O)c1ccc(C)cc1 (stereo not given in full),0.189,1.2,0.381,-0.826,0.573,-0.415,-0.0765,0.417,0.519,1.46 (inactive),0.513,-3.1 (inactive),-1.88 (inactive),-0.424 (inactive),-0.42 (inactive),0.492,-0.0523,-0.087,0.645,1.18
COC(=O)C(CC#Cc1ccc2c(c1)[C@]1(C(=O)N2)[C@H](C(=O)N2CCc3cc(OC)c(OC)cc3C2)[C@H]2C(=O)O[C@H](c3ccccc3)[C@H](c3ccccc3)N2[C@@H]1c1ccc(OCCO)cc1)C(=O)OC,1.47,1.19,0.344,0.99,1.01,1.71,-1.29,0.928,1.23,-1.9 (inactive),0.5,-0.201 (inactive),-0.895 (inactive),0.865 (inactive),-0.474 (inactive),1.28,0.246,1.28,0.251,1.64
C[C@H]1ON(c2ccccc2)[C@@H](c2ccccc2)[C@@H]1C(=O)N1C(=O)OC[C@@H]1c1ccccc1,0.143,0.718,0.784,0.894,1.12,0.986,-0.21,0.5,0.014,0.422 (inactive),-0.0367,-0.133 (inactive),0.0377 (inactive),-0.323 (inactive),-0.251 (inactive),0.116,-0.0403,0.151,0.201,0.657
COCCOC(=O)N1C(=O)[C@@]2(c3cc(C#CCC(C(=O)OC)C(=O)OC)ccc31)[C@H](c1ccc(OCCO)cc1)N1[C@H](c3ccccc3)[C@H](c3ccccc3)OC(=O)[C@H]1[C@@H]2C(N)=O,1.38,1.2,1.16,0.924,1.28,1.13,-0.921,0.484,0.386,-1.23 (inactive),0.0271,-1.29 (inactive),0.719 (inactive),0.892 (inactive),1.64 (inactive),0.576,0.13,0.337,1.01,0.989
COCCCNC(=O)[C@]1(CCS(=O)(=O)c2ccccc2)N=C(c2ccc(OCCCO)cc2)O[C@@H]1c1ccccc1,1.85,1.27,1.57,0.997,0.892,1.36,1.3,0.136,0.455,-1.45 (inactive),0.118,-1.63 (inactive),-0.812 (inactive),0.638 (inactive),-1.33 (inactive),1.43,0.371,0.972,1.33,0.306
CN(C)C(=O)[C@@]1(Cc2ccccc2N=[N+]=[N-])N=C(c2ccc(OCCCO)cc2)O[C@H]1c1ccccc1N=[N+]=[N-],1.85,1.19,0.921,0.887,1.01,-0.118,2.01,0.16,0.98,-2.25 (inactive),0.451,-3.76 (inactive),1.19 (inactive),1.19 (inactive),-1.97 (inactive),0.54,0.0028,0.761,0.776,-0.536
O=C(O)[C@]1(CCS(=O)(=O)c2ccccc2)N=C(c2ccc(OCCCO)cc2)O[C@@H]1c1ccccc1,0.367,0.228,0.221,0.447,-0.029,-0.0377,0.0511,-0.655,1.36,-1.87 (inactive),0.235,0.495 (inactive),0.869 (inactive),0.19 (inactive),-0.534 (inactive),-0.0087,0.297,-0.0493,-0.301,-0.439
COC(=O)[C@@]1(Cc2ccccc2)[C@H]2c3cc(C(=O)N4CCCC4)n(Cc4ccccc4)c3C[C@H]2CN1C(=O)c1ccccc1,0.673,1.24,0.756,0.524,0.841,-0.407,0.339,0.272,0.893,0.886 (inactive),0.651,-3.2 (inactive),-0.402 (inactive),1.74 (inactive),-0.0064 (inactive),0.589,0.53,-0.112,-0.0741,-0.606
